{"source": "the supplement of paper PMC10681739"}
{"target": "RUNX1 (UniProt Q01196)", "sequence (Q01196 whole entry)": "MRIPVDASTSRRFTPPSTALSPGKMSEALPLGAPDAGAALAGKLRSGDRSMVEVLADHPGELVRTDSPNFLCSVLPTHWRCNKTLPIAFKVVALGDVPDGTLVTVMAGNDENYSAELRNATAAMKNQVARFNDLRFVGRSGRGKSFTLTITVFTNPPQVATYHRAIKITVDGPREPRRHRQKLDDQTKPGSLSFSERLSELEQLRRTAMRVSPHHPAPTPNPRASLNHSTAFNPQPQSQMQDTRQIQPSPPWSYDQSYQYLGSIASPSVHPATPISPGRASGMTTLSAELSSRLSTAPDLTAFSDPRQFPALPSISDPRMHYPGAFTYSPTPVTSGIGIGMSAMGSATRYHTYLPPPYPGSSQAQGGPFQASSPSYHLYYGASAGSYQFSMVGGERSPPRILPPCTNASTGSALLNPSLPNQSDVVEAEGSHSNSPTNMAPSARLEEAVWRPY", "assay": "TF binding intensity (PBM fluorescence), negative control probe (arbitrary fluorescence units); higher = stronger binding", "method": "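gcPBM negative-control 36-bp genomic probes lacking TF binding sites. Each was incubated with recombinant human ETS1 or RUNX1 alone and detected by antibody fluorescence. Values are medians over replicate spots (4 spots for the ETS1-RUNX1 arrays, 3 for the ETS1-ETS1 array). The probes sit in constant array flanks that are not printed.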"}
{"sequence": "TTGCCCGTCACTTGAGTTCCGCCTCCTCTGCTCCTC (protein concentration 2 nM)", "TF binding intensity": 922}
{"sequence": "GGTGTCAAAGCCGAGCGGAAGCGGGGCTGGAATTGG (protein concentration 2 nM)", "TF binding intensity": 891}
{"sequence": "CTCCCTTGCTCACAACTTCCTCTTGCTGTCTGCTTC (protein concentration 2 nM)", "TF binding intensity": 1170}
{"sequence": "ATCAAGGCGCGGCGGCGGAAAAATGTGAAATGGCTT (protein concentration 2 nM)", "TF binding intensity": 920}
{"sequence": "ACGGCAAGTAAAGTGTTTCCGGCTCAGGTGTCATGG (protein concentration 2 nM)", "TF binding intensity": 852}
{"sequence": "ACTACCCTCCGCCCTCTTCCGCCGCCGCCGCCGCCT (protein concentration 2 nM)", "TF binding intensity": 1200}
{"sequence": "GCACACAAGGCAGTGTTTCCGGGACAGAGGGTGGGC (protein concentration 2 nM)", "TF binding intensity": 937}
{"sequence": "TCCCTGCTGGTCCTGGTTCCGGCACACCAGGCCCTC (protein concentration 2 nM)", "TF binding intensity": 864}
{"sequence": "CCCTGCAGCGCGTCCTTTCCGGCCCGCCCCATGCAC (protein concentration 2 nM)", "TF binding intensity": 922}
{"sequence": "GGCCAGAGGAGGGCGCGGAAGTGTTGCCTGGGTGAG (protein concentration 2 nM)", "TF binding intensity": 917}
{"sequence": "CTCACCAGTCACCCCAGGAAACTCTGCCCCTTTACA (protein concentration 2 nM)", "TF binding intensity": 950}
{"sequence": "GTTCCAGAAACGTCACATCCGGCGCCCGCTCCGCCC (protein concentration 2 nM)", "TF binding intensity": 890}
{"sequence": "GTCCAGGCAAGAAACAGGAAGTGTGTCATGCACAGA (protein concentration 2 nM)", "TF binding intensity": 870}
{"sequence": "CTTCTGTCTCCAAAACGGAAATAATAACTTGAGATT (protein concentration 2 nM)", "TF binding intensity": 989}
{"sequence": "AATTCTGGGGAGCGAAGGAAATTGGCTTTCGAGGCG (protein concentration 2 nM)", "TF binding intensity": 1200}
{"sequence": "ACGCTGCGCATGCGCCGGAAGTTGCAGCCGTGAAGC (protein concentration 2 nM)", "TF binding intensity": 811}
{"sequence": "TGAAAAAGGGGAGGGCGGAAGTGACGAGCCGTAGCC (protein concentration 2 nM)", "TF binding intensity": 891}
{"sequence": "AAGTAAGCCCCGCCCCGGAACGGGCAGAAGTAGAGG (protein concentration 2 nM)", "TF binding intensity": 1060}
{"sequence": "GGGTGCAGAAGCCAGCGGAAGCGGAGCGCTACAAGC (protein concentration 2 nM)", "TF binding intensity": 784}
{"sequence": "TAACTCTTTGCTATCCTTCCGCTGAGCTTCATCTTC (protein concentration 2 nM)", "TF binding intensity": 963}
{"sequence": "GAAAAACAGACAGACAGGAAGAGAGAGAGACAGACA (protein concentration 2 nM)", "TF binding intensity": 903}
{"sequence": "TCGGCGGCGGAGCACCGGAAGTTCTGCAGCACTGGC (protein concentration 2 nM)", "TF binding intensity": 880}
{"sequence": "TCTCGCCCCTCATCCCGGAAAGGAAGACTCTGAATG (protein concentration 2 nM)", "TF binding intensity": 891}
{"sequence": "CGTCGCCCGGTCCCGGTTCCGGTCCGCGCTCCGGTC (protein concentration 2 nM)", "TF binding intensity": 910}
{"sequence": "TATCACTTCTGGCGAAGGAAATGGAAGAATCTATGG (protein concentration 2 nM)", "TF binding intensity": 1010}
{"sequence": "ACAGTTGCTCCGTCTCTTCCTGTGTCTGGCTTTATT (protein concentration 2 nM)", "TF binding intensity": 876}
{"sequence": "TCTGAAGGAGCCGGGCGGAAAGAAGCCGAGGCGCGC (protein concentration 2 nM)", "TF binding intensity": 798}
{"sequence": "CCATGATGTTTGTGATTTCCGGCAGATGATGAGTAA (protein concentration 2 nM)", "TF binding intensity": 970}
{"sequence": "AGGAGTTTGCTCATCCTTCCGGATCCAAAGGCTGCG (protein concentration 2 nM)", "TF binding intensity": 712}
{"sequence": "ATTTCTGTGCAGTCACTTCCTCTTCTTAGGTCATAG (protein concentration 2 nM)", "TF binding intensity": 1010}
{"sequence": "CTCAGCGGCCGAACCCGGAAGTTCGGGGCCGAGTTC (protein concentration 2 nM)", "TF binding intensity": 901}
{"sequence": "CCTTTGAAAGAAAAAAGGAAGTGTTTGGACGACAGC (protein concentration 2 nM)", "TF binding intensity": 1150}
{"sequence": "CAACGTTCTTCTGTTCTTCCGTCTGTCGACCGAACT (protein concentration 2 nM)", "TF binding intensity": 945}
{"sequence": "AGGAGGAGATGGGACAGGAAGGAATAGATGGGAGCA (protein concentration 2 nM)", "TF binding intensity": 1720}
{"sequence": "TCTGGACGATGCAGTTTTCCGGTATACGCGACGCTA (protein concentration 2 nM)", "TF binding intensity": 727}
